Bioassay records as filed in PubChem BioAssay.
Compounds with a hit are over-represented: about 4% of the library has one in this group of screens.
GBA mod: Glucocerebrosidase; purified enzyme, resorufin glucoside fluorescence (screen aimed at inhibitors), 20 min; 48,000 tested, 1.1% active; Lysosomal acid glucosylceramidase (Homo sapiens), P04062; AID 360, 2006; Potency, µM; in the data active = potency below about 15 µM; inconclusive = mostly about 16 µM to 33 µM;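 also: the screen sought inhibitors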
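Compounds titrated against 0.2 nM normal enzyme, 30 uM resorufin beta-D-glucopyranoside substrate, citrate/phosphate buffer with taurocholate and tween-20, pH 5.9. Reaction ran 20 min at room temperature; fluorescence (Ex 548/Em 600) gave AC50.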
HEK293 cAMP cs: qHTS Assay for Agonists of the Thyroid Stimulating Hormone Receptor: Activators of Intracellular cAMP Concentrations in Parental HEK 293; parental HEK293 CNG cAMP sensor, membrane potential fluorescence; 73,000 tested, 2.5% active; Potency, µM (highest dose often 57.1 µM), without a hit: at the highest dose activation, actives largely listed as activators; active = well fitted activation curve with a large enough effect; inconclusive = small, poorly fitted or top-dose-only effect; inactive = no such curve, though single readings can be large or run the other way; also: % of control where 0% means no effect; nearly all actives have a fitted effect of over 55% in size
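Parental HEK 293 cells stably expressing a cAMP-gated CNG channel were loaded with membrane potential dye containing 100 uM RO 20-1724 for 60 min. Compound added for 30 min; depolarization read as fluorescence intensity at 590 nm.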
TSHR ag: qHTS Assay for Agonists of the Thyroid Stimulating Hormone Receptor; Thyrotropin receptor (Homo sapiens), P16473; HEK293-CNG-TSHR cells (CNG channel as cAMP sensor), membrane potential dye, cAMP; Potency, µM (series often up to 57.1 µM), without a hit: at the top dose activation, usual class: activators; 73,000 tested, 0.48% active; AID 926, 2007; active = well fitted activation curve with a large enough effect in the main read-out, with a control signal flat, not every such curve was filed as active; inconclusive = small, poorly fitted or top-dose-only effect, or a change in a side signal; inactive = no such curve, though single readings can be large or run the other way; % of control where 0% means no effect;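 also: the control signal comes from parental cells without the receptor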
Target sequence (P16473 whole entry, looked up): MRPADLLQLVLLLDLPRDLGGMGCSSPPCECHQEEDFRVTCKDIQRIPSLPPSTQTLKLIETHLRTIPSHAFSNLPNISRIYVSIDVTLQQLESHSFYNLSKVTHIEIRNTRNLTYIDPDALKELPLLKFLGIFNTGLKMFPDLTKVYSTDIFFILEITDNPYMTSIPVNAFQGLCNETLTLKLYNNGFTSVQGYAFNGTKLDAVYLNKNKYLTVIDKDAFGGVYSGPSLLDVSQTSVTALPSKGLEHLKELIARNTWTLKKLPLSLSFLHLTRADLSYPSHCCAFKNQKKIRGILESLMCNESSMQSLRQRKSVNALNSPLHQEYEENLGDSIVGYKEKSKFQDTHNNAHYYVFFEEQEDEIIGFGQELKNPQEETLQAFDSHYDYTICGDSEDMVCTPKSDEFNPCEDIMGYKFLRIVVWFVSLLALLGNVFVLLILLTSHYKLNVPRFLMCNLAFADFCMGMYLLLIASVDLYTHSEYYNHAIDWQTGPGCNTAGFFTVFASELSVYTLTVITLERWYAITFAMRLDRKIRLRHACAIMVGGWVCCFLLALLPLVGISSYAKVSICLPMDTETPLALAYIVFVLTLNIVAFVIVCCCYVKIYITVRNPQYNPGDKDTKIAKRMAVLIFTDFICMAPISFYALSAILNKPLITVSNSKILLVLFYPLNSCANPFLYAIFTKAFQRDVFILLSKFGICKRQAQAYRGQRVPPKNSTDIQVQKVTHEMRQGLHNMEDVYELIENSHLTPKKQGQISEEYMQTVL
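cAMP rise detected as CNG-channel membrane depolarization by fluorescent dye (emission 590 nm), 30 min after compound, following 60 min dye loading containing 100 uM RO 20-1724 at room temperature. Cells: TSHR/CNG HEK 293, with parental CNG HEK 293 as control.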
PK Bst: Pyruvate Kinase; purified pyruvate kinase, luminescence ATP production; ribose 5-phosphate activator present at AC10; Potency, µM; 51,000 tested, 1.2% active; in the data active = potency below about 11 µM; inconclusive = mostly about 12 µM to 25 µM;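 the screen sought inhibitors and activators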;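 also: scaled between full activation by ribose 5 phosphate and full inhibition by luteolin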
The depositor's hits bear a star; [ ] = remark or other dose. Potency is read from the fitted curve at half-maximal effect.

For Cc1c(C(=O)Nc2ccccc2)sc2nc(-c3ccccc3)cn12 the results were GBA mod inconclusive, HEK293 cAMP cs 32µM*, TSHR ag inconclusive and PK Bst inactive.
For CCSC(C)CC1C/C(=N/O)c2c(CC)noc2C1 (stereo unspecified) the results were HEK293 cAMP cs 19% and TSHR ag 16%.
CN(C)CCCn1cnc2cc(Cl)c(Cl)cc21 was read as HEK293 cAMP cs 2%[11.4 µM] and TSHR ag -2%[11.4 µM].
Screening CCCC(=O)Nc1ccccc1NC(=O)C1CCCCC1 returned GBA mod >77, HEK293 cAMP cs 12%, TSHR ag 17% and PK Bst >57.
COc1ccc(Oc2nc(C)nc3c2oc2ccccc23)cc1 was read as GBA mod >77, HEK293 cAMP cs 25µM* and TSHR ag inconclusive.
`Cc1ccc(-n2ncc3c(=O)n(CC(=O)OCc4ccccc4)cnc32)cc1` gave GBA mod >77, HEK293 cAMP cs 25µM*, TSHR ag inconclusive and PK Bst >57.
For NC(=O)CSc1nc(N)c2c3c(sc2n1)CCCCC3 the results were PK Bst 11*.
For CCC/C=C(\CCC)C(NC(=O)C(C)(C)C)c1ccc(C(=O)OC)cc1 (stereo unspecified) the results were HEK293 cAMP cs 16µM* and TSHR ag inconclusive.
For COc1ccc(NC(=O)C2CCC(=O)N2S(=O)(=O)c2ccc(C)cc2)c(OC)c1 (stereo unspecified) the results were GBA mod >77, HEK293 cAMP cs -2%, TSHR ag 2% and PK Bst 11*.
CCOC(=O)C1CSC(Cc2ccc(OCc3ccc([N+](=O)[O-])cc3)cc2)N1 (stereo unspecified) was read as HEK293 cAMP cs -7% and TSHR ag -5%.
CCCCOc1ccccc1NC(=O)c1ccco1 was read as HEK293 cAMP cs 16µM* and TSHR ag inconclusive.
O=C(CCCCCNc1nc(=S)[nH]c2ccccc12)N1CCN(c2ccccn2)CC1 was read as GBA mod 5.7*, HEK293 cAMP cs -4% and TSHR ag 2%.
O=C(c1ccccc1)N(Cc1ccccc1)c1ccccn1 was read as HEK293 cAMP cs 21%[11.4 µM] and TSHR ag 4µM*.
Screening C/C(CCN1CCCCc2nc(C)c(C)cc21)=N\OC[C@@H](O)[C@@H]1O[C@@H]2OC(C)(C)O[C@@H]2[C@H]1O returned HEK293 cAMP cs 5%[11.4 µM] and TSHR ag 0%[11.4 µM].
Screening Cc1cccc(CSC2=NCCN2C(=O)c2ccc(Br)o2)c1 returned HEK293 cAMP cs 32µM* and TSHR ag inconclusive.
Screening CCC(=O)[C@@]1(O)C(=O)N2C(=C3C(=O)OCCC31)N(Cc1ccccc1)C(C)=C(C(=O)OC)C2c1ccccc1 (stereo partly specified) returned HEK293 cAMP cs -5%[11.4 µM] and TSHR ag 3%[11.4 µM].
`CC(C)(C)C(=O)Nc1ccc(-c2cn3ccsc3n2)cc1` gave GBA mod inactive, HEK293 cAMP cs inconclusive, TSHR ag inconclusive and PK Bst 1.6*.
`O=C(CSc1nnc(-c2ccco2)n1Cc1ccccc1)OC1CCCCC1` gave GBA mod >77, HEK293 cAMP cs 4µM* and TSHR ag inconclusive.
O=c1[nH]c(N2CCc3ccccc3C2)nc2c1CCC2 was read as GBA mod >77, HEK293 cAMP cs 5%, TSHR ag 20% and PK Bst >57.
Cc1nc(NCc2ccccc2)c2nc(-c3ccccc3)n(CCCN3CCCCC3C)c2n1 (stereo unspecified) was read as HEK293 cAMP cs -19% and TSHR ag -18%.
Screening COc1ccc(OC(C)C(=O)N2CCc3ccccc3C2)cc1 (stereo unspecified) returned GBA mod >77, HEK293 cAMP cs 6%, TSHR ag 15% and PK Bst inactive.
Screening CCn1c(=O)c2ccccc2n2c(SCC(=O)NCc3cccs3)nnc12 returned GBA mod >77, HEK293 cAMP cs -2% and TSHR ag -4%.
Screening O=S(=O)(c1ccccc1)N1CCC2(CC1)CN(c1ncccn1)C2 returned HEK293 cAMP cs 5% and TSHR ag -3%.
O=C(NCc1ccc2c(c1)OCO2)C(c1ccco1)N(C(=O)c1csnn1)c1ccccc1 (stereo unspecified) was read as GBA mod >77, HEK293 cAMP cs 7%, TSHR ag 3.2µM* and PK Bst >57.
For O=C(O)c1ccc(S(=O)(=O)c2ccc3c(c2)C(=O)N(CC2CCCO2)C3=O)cc1 (stereo unspecified) the results were HEK293 cAMP cs 20µM* and TSHR ag inconclusive.
Screening Cc1cccc(OCC(=O)Nc2cc(C)ccc2O)c1 returned GBA mod >77, HEK293 cAMP cs -3%, TSHR ag -11% and PK Bst >57.
Cc1cc(C(=O)NCC2CCCO2)n(-c2ccccc2)n1 (stereo unspecified) was read as HEK293 cAMP cs 3% and TSHR ag 0%.
For COc1cccc(OCC(=O)N(Cc2nc(-c3ccc(Cl)cc3)no2)C(C)C)c1 the results were HEK293 cAMP cs 23% and TSHR ag 23%.
Screening COCC(=O)NCCNc1nc2ccc(C)cc2cc1C returned GBA mod 2.8*, HEK293 cAMP cs 14% and TSHR ag 4%.
For C=CCn1c(NCc2ccccc2)nc2ccccc21 the results were GBA mod >77, HEK293 cAMP cs 16%, TSHR ag 16% and PK Bst >57.
CCCn1nnc(NC(=O)c2ccco2)n1 was read as GBA mod >77, HEK293 cAMP cs 1%, TSHR ag 2% and PK Bst >57.
`Cc1ccc(CNC(=O)c2cc3c(=O)n4ccccc4nc3n(Cc3ccco3)c2=N)cc1` gave PK Bst >26.
Cc1cc(C)n(CCc2nc(-c3cc4ccccc4o3)cs2)n1 was read as GBA mod >77, HEK293 cAMP cs 16µM*, TSHR ag inconclusive and PK Bst >57.
`O=c1cnc2cnc(Oc3ccccc3)nc2n1Cc1cccs1` gave HEK293 cAMP cs 20µM* and TSHR ag inconclusive.
Screening Cc1nn(Cc2ccc(C(=O)Nc3nccs3)cc2)c(C)c1Cl returned GBA mod 14*, HEK293 cAMP cs 7%, TSHR ag 5% and PK Bst 3.1*.
For COc1ccc(-c2cc(C(=O)OCC(=O)N3CCCC3)c3ccccc3n2)cc1 the results were GBA mod >77, HEK293 cAMP cs 27%, TSHR ag 5% and PK Bst 10*.
For CCCSc1oc(-c2ccco2)nc1S(=O)(=O)c1ccccc1 the results were GBA mod >77, HEK293 cAMP cs 25µM*, TSHR ag inconclusive and PK Bst >57.
CCn1nnc(NC(=O)c2ccc(-c3ccc(Cl)cc3)o2)n1 was read as GBA mod inconclusive, HEK293 cAMP cs 18%, TSHR ag -2%[11.4 µM] and PK Bst 6.5*.
O=C(c1ccccc1OCc1ccccc1Br)N1CCN(c2ncccn2)CC1 was read as GBA mod >77, HEK293 cAMP cs 16µM*, TSHR ag inconclusive and PK Bst >57.
